Each structure is given as a SMILES string. The campaign covered roughly 150,000 compounds. About 6,500 (4.3%) were called active. About 12% were inconclusive and are not listed. Calls follow the shape of the dose curve; as a rule, active = well fitted inhibition curve with a large enough effect (not every such curve was filed as active); inconclusive = small, poorly fitted or top-dose-only effect, or another doubt; inactive = no such curve, though single readings can be large or run the other way. Many of the other results were omitted from the sample, so actives are more common in it than they were.

Data on 47 compounds can be found in PubChem BioAssay AID894 (National Center for Advancing Translational Sciences (NCATS), 2007).
% is scaled to controls: 0 for no effect and ±100 for the full control effect; potency is read from the fitted curve at half-maximal effect.

Chain of 15-hydroxyprostaglandin dehydrogenase [NAD(+)] (Homo sapiens) (P15428 whole entry, looked up): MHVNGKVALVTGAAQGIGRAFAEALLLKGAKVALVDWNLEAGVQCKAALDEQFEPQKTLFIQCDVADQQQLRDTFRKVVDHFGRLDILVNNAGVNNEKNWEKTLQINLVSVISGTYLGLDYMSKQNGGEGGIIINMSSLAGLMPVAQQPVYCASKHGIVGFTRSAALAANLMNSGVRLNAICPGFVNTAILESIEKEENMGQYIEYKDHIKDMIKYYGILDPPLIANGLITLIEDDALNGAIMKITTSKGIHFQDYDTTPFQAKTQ

The experiment deals with 15-hydroxyprostaglandin dehydrogenase [NAD(+)] (Homo sapiens) (UniProt P15428). Kind of experiment: qHTS Assay for Inhibitors of HPGD (15-Hydroxyprostaglandin Dehydrogenase). The note with it: purified HPGD, NADH fluorescence kinetic, PGE2 substrate; activity change, negative = inhibition: active compounds read low. In short, it runs like this:
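20 nM HPGD preincubated 15 min at room temperature with compound in 50 mM Tris-HCl pH 8, 0.01% Tween 20. Started with 1 mM NAD+ and 30 uM prostaglandin E2; NADH fluorescence (360/450 nm) read 5 times over 30-s intervals, last minus first.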
On the technique in general: Quantitative high-throughput screening tests each substance at several concentrations.
With `CCOC(=O)N1CCN(C(=O)C2CCN(Cc3ccc(OC)cc3OC)CC2)CC1`, the activity change, negative = inhibition is -11.3% (inactive).

Regarding `Cc1cc(-c2n[nH]c(=S)n2/N=C/C(Br)=C/c2ccccc2)n[nH]1`, the Potency is 3.98 µM (active).

Turning to `CCCCCn1c(SCCC(C)C)nc2c1c(=O)[nH]c(=O)n2C`, the Potency was 20 µM (active).

On to `O=C(CN1C(=O)c2ccccc2S1(=O)=O)N1CCc2ccccc21`, for which the activity change, negative = inhibition was -12.2% (inactive).

As to `O=c1c(O)c(Br)ccc2c(Br)c(O)c(O)c(O)c12`, the Potency is 15.8 µM (active).

Take `Cc1ccc(Nc2ccc(C(N)=O)cc2[N+](=O)[O-])cc1`: the activity change, negative = inhibition is -24.4% (inactive).

On to `CCOC(=O)c1sc(NC(=O)CSc2nnc(-c3ccco3)o2)c(C(=O)OCC)c1C`, for which the activity change, negative = inhibition is -18.6% (inactive).

As for `Cc1ccc2[nH]cc(CCCN3C(=O)c4ccccc4C3=O)c2c1`, the activity change, negative = inhibition is -4.52% (inactive).

In the case of `CCC(C)(C(=O)NC1CCCCC1)N(C)C(=O)c1ccc2c(c1)OCO2` (configuration not stated), the activity change, negative = inhibition was -0.912% (inactive).

Consider `CCOC(=O)c1nnn(-c2nonc2-n2cccc2)c1CN1CCOCC1`, for which the activity change, negative = inhibition was -13.3% (inactive).

On to `O=C(Nc1ccccc1)c1nnsc1S(=O)(=O)c1ccc(Cl)cc1`, for which the Potency is 11.2 µM (active).

Regarding `Cc1cc(C(C)(C)C)cc(C)c1N`, the activity change, negative = inhibition was 2.4% (inactive).

On to `O=C(Nc1ccn(Cc2ccccc2)n1)c1n[nH]c([N+](=O)[O-])c1Cl`, for which the Potency is 28.2 µM (active).

In the case of `CCOC(=O)C(C)Sc1nnc(CSc2nc3nc(C)cc(C)n3n2)o1` (configuration not stated), the activity change, negative = inhibition was -7.77% (inactive).

On to `COc1ccc(C2CC(=O)n3c(nc4ccccc43)S2)cc1OC` (configuration not stated), for which the activity change, negative = inhibition is -12.6% (inactive).

Take `COc1cc(/C=N/O)ccc1OCc1ccc([N+](=O)[O-])cc1`: the activity change, negative = inhibition is -3.26% (inactive).

Consider `CCCCCCOC(=O)NCC(O)c1ccccc1` (configuration not stated), for which the activity change, negative = inhibition is -19.8% (inactive).

`OC[C@H]1O[C@@H](n2cnc3c(NC4CCCC4)ncnc32)[C@H](O)[C@H]1O`: the activity change, negative = inhibition was -4.78% (inactive).

As to `O=C(NC1CCCCC1)c1cc([N+](=O)[O-])ccc1N1CCOCC1`, the activity change, negative = inhibition was -0.536% (inactive).

`CSc1nc2sc3c(c2c(=O)[nH]1)CCc1ccccc1-3`: the activity change, negative = inhibition was -7.61% (inactive).

In the case of `CCc1ccc(C2N3CC4([N+](=O)[O-])CN2CC([N+](=O)[O-])(C3)C4(C)C)cc1` (configuration not stated), the activity change, negative = inhibition was 2.32% (inactive).

With `CN1CCN(c2ccc(S(=O)(=O)N3CCCCC3)cc2NC(=O)Cc2ccccc2F)CC1`, the activity change, negative = inhibition was 3.83% (inactive).

Regarding `COc1cccc(CC(=O)N2CCc3nc(COc4ccccc4)c4c(c3C2)CO[C@@H](C)C4)c1`, the activity change, negative = inhibition was -2.54% (inactive).

As to `Cc1nnc(OCC(=O)NCCC2=CCCCC2)c2ccccc12`, the activity change, negative = inhibition was -17.6% (inactive).

For `N#CC1=C(SCc2ccc(C#N)cc2)N=C(N)C(c2nc(-c3ccccc3)cs2)C12CCCCC2` (configuration not stated), the activity change, negative = inhibition is -15.3% (inactive).

With `Cc1[nH]c2ccccc2c1/C=N\NC(=O)Cn1nnc(-c2ccccc2)n1`, the activity change, negative = inhibition is -7.96% (inactive).

On to `O=C(Nc1ccccc1C(=O)NCCCn1ccnc1)c1ccc(Cl)cc1Cl`, for which the activity change, negative = inhibition was -7.71% (inactive).

Take `O=[N+]([O-])c1cccc(S(=O)(=O)N2CCCCCC2)c1`: the activity change, negative = inhibition is -12% (inactive).

With `COC(=O)c1ccc(NCC(=O)c2ccccc2)cc1`, the Potency was 17.8 µM (active).

As for `Cc1cc(C(=O)N/N=C/c2ccc(O)c([N+](=O)[O-])c2)c(C)n1-c1ccc(F)cc1`, the activity change, negative = inhibition is -20.1% (inactive).

Take `Nc1c(C(=O)NCc2ccccc2)sc2nc3c(cc12)C(=O)CCC3`: the activity change, negative = inhibition was -24.2% (inactive).

On to `COCC(C)n1c(C)cc(C(=O)CSc2cc(C)c3ccccc3n2)c1C` (configuration not stated), for which the activity change, negative = inhibition was -10.7% (inactive).

On to `CCN(CC)c1ccc(/C=N/Nc2nc(C)cc(C)n2)c(O)c1`, for which the Potency is 20 µM (active).

For the compound `NC1=C([N+](=O)[O-])C(c2ccccc2)C2=C(CCCC2=O)O1` (configuration not stated), the Potency is 20 µM (active).

For `CC(C)OCCCNC(=O)c1cc(Sc2ccc(F)cc2)nc2ccccc12`, the activity change, negative = inhibition is -12.9% (inactive).

For the compound `COCCNC(=S)N/N=C/c1c(C)[nH]c2ccccc12`, the activity change, negative = inhibition was -19.3% (inactive).

Take `CCCc1noc2c1/C(=N\O)CCC2`: the activity change, negative = inhibition was -17.1% (inactive).

In the case of `O=C(N/N=C\c1ccc(Br)cc1)c1ccc(Cn2cccn2)o1`, the activity change, negative = inhibition is -5.99% (inactive).

With `CCN1C(=O)N[C@@H](CCc2ccccc2)C(C(=O)OC)=C1C`, the activity change, negative = inhibition is -3.92% (inactive).

As to `C=C(C)C(=O)c1ccc(F)cc1`, the activity change, negative = inhibition was -9.12% (inactive).

Consider `CC(C)Nc1nnc(SCC(=O)c2c[nH]c3ccccc23)s1`, for which the activity change, negative = inhibition is -16.2% (inactive).

Turning to `O=C(CCCCCNC(=O)c1ccccc1)N/N=C/c1ccccc1`, the activity change, negative = inhibition is -2.21% (inactive).

With `CCCCCCCC[C@@H](O)/C=C/C=C/C=C\[C@@H](O)CCCC(=O)O`, the activity change, negative = inhibition was -0.184% (inactive).

In the case of `COC(=O)C1=C(C(=O)OC)[C@@H]2N(C)c3ccccc3[C@@]23C[C@@H](C(=O)OC)N(S(=O)(=O)c2ccc(Br)cc2)C3=N1`, the activity change, negative = inhibition was 0.758% (inactive).

With `O=C(NCc1ccco1)C1(c2ccc(Cl)cc2)CCCC1`, the activity change, negative = inhibition is -8.03% (inactive).

Consider `CCOC(=O)C1Sc2[nH]c(=O)sc2C(c2ccc(Cl)cc2)C1C(=O)OCC` (configuration not stated), for which the Potency is 3.98 µM (active).

With `O=C(CSc1nnc(Nc2ccccc2)s1)Nc1cccnc1Cl`, the activity change, negative = inhibition is -3.17% (inactive).
